NR3A LBD binder – NR3A (human) ligand-binding domain modulation | 340,000 compounds, 2.5% hits | Tm shift relative to glycine control, % at 25 µM | NR3A LBD differential scanning fluorimetry, Tm shift; 0% = protein alone, 100% = glycine-bound protein;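 active means melting temperature shift of at least 10% of the positive control shift, at one fixed dose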
ADAM10 inh – inhibitors of human ADAM10; O14672; recombinant ADAM10, EDANS/DABCYL FRET peptide cleavage, 3 h; inhibition, % at 7 µM; 370,000 compounds, 0.62% hits; AID 720582;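 active means inhibition above a per-campaign cutoff equal to the mean of compounds falling between control-based bounds plus 3 SD, cut at about 20% in these data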
aDG glyco up – alpha-DG glycosylation activation. Pro5-aDG cells, alpha-DG glycosylation AlphaScreen (IIH6); 0% Pro5, 100% B10-LARGE cell signal. activation, % at 10 µM. 360,000 compounds, 0.22% hits;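 active means activation of at least 8% versus controls, or a plate z-score of at least 8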;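 further: Pro5 are CHO cells carrying HIG-tagged alpha-DG that lacks glycosylation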
FAS-TE inh – inhibitors of human fatty acid synthase thioesterase domain; P49327; recombinant FAS-TE, OMFH fluorogenic substrate, fluorescence endpoint; inhibition, % at 15 µM; 360,000 compounds, 0.67% hits; AID 602261;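 active means compounds whose normalised, plate-corrected inhibition of enzyme fluorescence in the single-dose primary screen is 50% or more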
Target sequence (P49327 whole entry, looked up, the tested form may be a part): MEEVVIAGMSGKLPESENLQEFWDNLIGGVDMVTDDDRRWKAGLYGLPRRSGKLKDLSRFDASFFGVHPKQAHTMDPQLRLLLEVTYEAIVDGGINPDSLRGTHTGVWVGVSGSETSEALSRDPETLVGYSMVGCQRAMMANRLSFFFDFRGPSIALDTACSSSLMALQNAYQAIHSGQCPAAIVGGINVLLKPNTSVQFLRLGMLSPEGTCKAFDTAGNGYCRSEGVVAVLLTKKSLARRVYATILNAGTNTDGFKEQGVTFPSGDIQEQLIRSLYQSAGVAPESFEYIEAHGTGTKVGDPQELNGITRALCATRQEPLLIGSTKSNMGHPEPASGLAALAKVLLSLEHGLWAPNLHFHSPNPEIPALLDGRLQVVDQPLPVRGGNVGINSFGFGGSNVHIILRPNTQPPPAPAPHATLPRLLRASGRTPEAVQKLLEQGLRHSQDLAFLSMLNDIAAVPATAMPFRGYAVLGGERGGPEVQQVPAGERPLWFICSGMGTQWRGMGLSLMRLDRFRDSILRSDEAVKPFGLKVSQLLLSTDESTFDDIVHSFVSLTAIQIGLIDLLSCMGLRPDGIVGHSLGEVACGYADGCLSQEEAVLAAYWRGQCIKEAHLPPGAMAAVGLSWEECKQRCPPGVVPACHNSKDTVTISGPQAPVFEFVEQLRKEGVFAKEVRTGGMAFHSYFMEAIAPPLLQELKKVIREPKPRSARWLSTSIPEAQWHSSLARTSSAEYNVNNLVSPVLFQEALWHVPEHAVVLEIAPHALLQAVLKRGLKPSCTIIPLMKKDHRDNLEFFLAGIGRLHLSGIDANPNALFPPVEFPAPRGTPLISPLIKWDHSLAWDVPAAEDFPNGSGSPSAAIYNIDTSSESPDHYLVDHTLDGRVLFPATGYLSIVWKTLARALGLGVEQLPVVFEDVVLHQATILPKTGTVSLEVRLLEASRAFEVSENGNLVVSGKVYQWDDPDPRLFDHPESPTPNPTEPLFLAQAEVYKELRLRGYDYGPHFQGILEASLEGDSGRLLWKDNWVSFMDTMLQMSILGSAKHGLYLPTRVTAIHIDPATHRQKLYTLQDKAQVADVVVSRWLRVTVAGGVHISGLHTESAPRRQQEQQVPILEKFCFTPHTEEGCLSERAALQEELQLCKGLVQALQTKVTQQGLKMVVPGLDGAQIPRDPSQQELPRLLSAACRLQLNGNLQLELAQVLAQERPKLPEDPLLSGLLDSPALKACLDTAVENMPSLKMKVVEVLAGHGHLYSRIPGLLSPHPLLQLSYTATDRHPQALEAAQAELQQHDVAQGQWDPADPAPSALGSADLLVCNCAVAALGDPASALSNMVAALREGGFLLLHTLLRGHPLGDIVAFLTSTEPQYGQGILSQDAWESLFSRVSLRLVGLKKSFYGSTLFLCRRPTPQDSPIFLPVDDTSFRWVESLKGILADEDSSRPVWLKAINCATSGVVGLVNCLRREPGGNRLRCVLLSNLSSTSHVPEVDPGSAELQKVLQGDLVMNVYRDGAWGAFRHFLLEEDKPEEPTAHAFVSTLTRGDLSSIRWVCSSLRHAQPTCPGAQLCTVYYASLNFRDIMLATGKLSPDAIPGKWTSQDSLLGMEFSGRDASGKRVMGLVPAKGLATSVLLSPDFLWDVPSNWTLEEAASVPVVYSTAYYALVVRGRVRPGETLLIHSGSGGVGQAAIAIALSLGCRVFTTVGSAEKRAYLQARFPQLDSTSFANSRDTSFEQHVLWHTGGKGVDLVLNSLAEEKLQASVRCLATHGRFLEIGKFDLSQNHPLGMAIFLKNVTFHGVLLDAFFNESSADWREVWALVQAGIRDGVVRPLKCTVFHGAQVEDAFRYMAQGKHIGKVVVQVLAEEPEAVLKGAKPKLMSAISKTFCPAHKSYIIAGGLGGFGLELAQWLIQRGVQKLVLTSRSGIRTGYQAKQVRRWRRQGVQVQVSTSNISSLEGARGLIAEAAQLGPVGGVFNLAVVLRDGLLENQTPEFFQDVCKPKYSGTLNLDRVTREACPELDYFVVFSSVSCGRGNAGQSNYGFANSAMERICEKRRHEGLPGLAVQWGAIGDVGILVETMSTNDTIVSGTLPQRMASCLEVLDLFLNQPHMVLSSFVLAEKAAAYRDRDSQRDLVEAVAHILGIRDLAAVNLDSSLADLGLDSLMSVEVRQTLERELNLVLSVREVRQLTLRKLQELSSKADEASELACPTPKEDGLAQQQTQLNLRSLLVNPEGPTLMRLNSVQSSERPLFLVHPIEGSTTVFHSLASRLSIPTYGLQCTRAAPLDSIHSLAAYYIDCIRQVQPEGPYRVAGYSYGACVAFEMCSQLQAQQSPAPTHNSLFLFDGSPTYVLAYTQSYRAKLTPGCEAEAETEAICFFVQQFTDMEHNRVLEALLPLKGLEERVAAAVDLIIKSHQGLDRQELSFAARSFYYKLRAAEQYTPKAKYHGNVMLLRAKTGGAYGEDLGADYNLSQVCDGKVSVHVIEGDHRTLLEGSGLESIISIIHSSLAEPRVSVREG
ADAM17 inh – inhibitors of human ADAM17 | P78536 | recombinant ADAM17, EDANS/DABCYL FRET peptide cleavage | inhibition, % at 6.95 µM | 370,000 compounds, 0.83% hits;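 active means inhibition above the mean of compounds lying between control limits plus 3 SD, set per campaign, cut at about 8.5% in these data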
A number is an active result. Only some compounds are listed: those with a hit (about 4% of all), similar ones and a draw of the others.

For COc1ccc(C(=O)/C=C/C(=O)N(Cc2ccccc2)C(C(=O)NC2CCCCC2)c2ccncc2)c(O)c1 (configuration not stated) the results were NR3A LBD binder 17, ADAM10 inh inactive, aDG glyco up inactive, FAS-TE inh inactive and ADAM17 inh inactive.
For N=C1C(c2nc3ccccc3s2)=C(O)CN1Cc1ccccc1 the results were NR3A LBD binder inactive, ADAM10 inh inactive, aDG glyco up inactive, FAS-TE inh inactive and ADAM17 inh inactive.
For N#Cc1c(Cl)nsc1NC(=O)c1ccccc1 the results were NR3A LBD binder 10.9, ADAM10 inh inactive, aDG glyco up inactive, FAS-TE inh inactive and ADAM17 inh inactive.
O=C(CCc1ccccc1)Nc1ccccc1OC(=O)c1ccccc1 was read as NR3A LBD binder inactive, ADAM10 inh inactive, aDG glyco up inactive, FAS-TE inh inactive and ADAM17 inh inactive.
`CC(=O)N1CCN(C(=O)c2cc(S(=O)(=O)N(C)c3ccc(F)cc3)ccc2Cl)CC1` gave NR3A LBD binder inactive, ADAM10 inh inactive, aDG glyco up inactive, FAS-TE inh inactive and ADAM17 inh inactive.
Screening Fc1cccc(Cc2c(C3CCCCC3)nc3ccc(Cl)cn23)c1 returned ADAM10 inh inactive, aDG glyco up inactive, FAS-TE inh inactive and ADAM17 inh inactive.
`COc1ccc(C(=O)/C=C/c2ccccc2)c(O)c1` gave NR3A LBD binder inactive, ADAM10 inh inactive, aDG glyco up inactive, FAS-TE inh inactive and ADAM17 inh inactive.
`CC(=O)c1cccc(NC(=O)N2CCCC2C(=O)NCc2ccc(F)cc2)c1` (configuration not stated) gave NR3A LBD binder inactive, ADAM10 inh inactive, aDG glyco up inactive, FAS-TE inh inactive and ADAM17 inh inactive.
O=C(O)c1c(C(=O)O)c(-c2ccc(Br)cc2)n2c1CSC2 was read as NR3A LBD binder 14, ADAM10 inh inactive, aDG glyco up inactive, FAS-TE inh inactive and ADAM17 inh inactive.
For CCOC(=O)c1sc(NC(=O)Nc2cccc(Cl)c2)cc1C the results were NR3A LBD binder 24, ADAM10 inh inactive, aDG glyco up inactive, FAS-TE inh inactive and ADAM17 inh inactive.
Screening CC(C)COc1ccc(CNC(=S)N/N=C/c2ccc([N+](=O)[O-])cc2)cc1 returned NR3A LBD binder inactive, ADAM10 inh inactive, aDG glyco up inactive, FAS-TE inh inactive and ADAM17 inh inactive.
COc1ccc2cc3cc(C(=O)Nc4ccc5c(c4)OCCO5)oc3nc2c1 was read as NR3A LBD binder 26.3, ADAM10 inh inactive, aDG glyco up inactive, FAS-TE inh inactive and ADAM17 inh inactive.
Screening CCC(=O)Nc1ccc(C(=O)NNC(=O)c2cc([N+](=O)[O-])cc([N+](=O)[O-])c2)cc1 returned NR3A LBD binder inactive, ADAM10 inh inactive, aDG glyco up inactive, FAS-TE inh inactive and ADAM17 inh inactive.
Screening Nc1ccc(C(=O)Nc2ccc(NC(=O)c3ccco3)c(O)c2)cc1 returned NR3A LBD binder 22.2, ADAM10 inh inactive, aDG glyco up inactive, FAS-TE inh inactive and ADAM17 inh inactive.
`Brc1ccc(-c2ccc(/C=N/Nc3nc4ccccc4[nH]3)o2)cc1` gave NR3A LBD binder 30.9, ADAM10 inh inactive, aDG glyco up inactive, FAS-TE inh inactive and ADAM17 inh inactive.
`COc1cc(/C=N\NC(=O)c2sc(N)nc2C)cc(OC)c1OC` gave NR3A LBD binder 16.6, ADAM10 inh inactive, aDG glyco up inactive, FAS-TE inh inactive and ADAM17 inh inactive.
`O=C(Nc1ccccc1C(=O)OCC(=O)c1c[nH]c2ccccc12)c1ccco1` gave NR3A LBD binder 26.1, ADAM10 inh inactive, aDG glyco up inactive, FAS-TE inh inactive and ADAM17 inh inactive.
Screening O=C(CN1c2ccccc2Sc2ccccc21)N/N=C/c1ccc(Cl)cc1Cl returned NR3A LBD binder 15, ADAM10 inh inactive, aDG glyco up inactive, FAS-TE inh inactive and ADAM17 inh inactive.
C=CC[n+]1c(-c2ccc(Cl)cc2Cl)csc1Nc1c(C)n(C)n(-c2ccccc2)c1=O was read as NR3A LBD binder inactive, ADAM10 inh inactive, aDG glyco up inactive, FAS-TE inh inactive and ADAM17 inh inactive.
For Cc1ccc(NC(=S)N(Cc2cccs2)Cc2cc3cccc(C)c3[nH]c2=O)cc1 the results were NR3A LBD binder 15.5, ADAM10 inh inactive, aDG glyco up inactive, FAS-TE inh inactive and ADAM17 inh inactive.
For O=C(c1ccco1)N1CCN(Cc2nnc(-c3cccc(Br)c3)o2)CC1 the results were NR3A LBD binder inactive, ADAM10 inh inactive, aDG glyco up inactive, FAS-TE inh inactive and ADAM17 inh inactive.
For COCc1nn2c(N)c(-c3ccccc3)cnc2c1-c1ccccc1 the results were NR3A LBD binder inactive, ADAM10 inh inactive, aDG glyco up inactive, FAS-TE inh inactive and ADAM17 inh inactive.
For O=C(CSc1nnc(-c2c[nH]c3ccccc23)o1)c1ccc(-c2ccccc2)cc1 the results were NR3A LBD binder 24, ADAM10 inh inactive, aDG glyco up inactive, FAS-TE inh inactive and ADAM17 inh inactive.
For CSc1ccccc1NC(=O)COC(=O)CCc1ccccc1 the results were NR3A LBD binder 14, ADAM10 inh inactive, aDG glyco up inactive, FAS-TE inh inactive and ADAM17 inh inactive.
O=C(Cn1nc(-c2ccccc2)c2ccccc2c1=O)Nc1ccc(F)cc1 was read as NR3A LBD binder inactive, ADAM10 inh inactive, aDG glyco up inactive, FAS-TE inh inactive and ADAM17 inh inactive.
Screening CN(C)c1ccc(-c2ccnc3c2CC(C)(C(=O)Nc2ccccc2)O3)cc1 (configuration not stated) returned ADAM10 inh inactive, aDG glyco up inactive, FAS-TE inh inactive and ADAM17 inh inactive.
Screening COc1cc2c(cc1OC)C(=O)N1[C@H]3c4ccccc4OC[C@@H]3[C@H](c3ccccc3)[C@]1(C)C(=O)N2 returned NR3A LBD binder inactive, ADAM10 inh inactive, aDG glyco up inactive, FAS-TE inh inactive and ADAM17 inh inactive.
Screening COC(=O)c1ccc(COc2ccccc2/C=C(\C#N)C(=O)Nc2c(C)cc(C)cc2C)cc1 returned NR3A LBD binder 17, ADAM10 inh inactive, aDG glyco up inactive, FAS-TE inh inactive and ADAM17 inh inactive.
Screening O=C(N/N=C/c1c[nH]c2ccccc12)c1sc2ccccc2c1Cl returned NR3A LBD binder 34.5, ADAM10 inh inactive, aDG glyco up inactive, FAS-TE inh inactive and ADAM17 inh inactive.
For CC(=O)N(c1ccc(N(C(C)=O)S(=O)(=O)c2cccs2)cc1)S(=O)(=O)c1cccs1 the results were NR3A LBD binder inactive, ADAM10 inh inactive, aDG glyco up inactive, FAS-TE inh inactive and ADAM17 inh inactive.
COc1ccc(Cl)cc1C(=O)Nc1ccc(S(=O)(=O)N2CCCC2)cc1 was read as NR3A LBD binder 20, ADAM10 inh inactive, aDG glyco up inactive, FAS-TE inh inactive and ADAM17 inh inactive.
Screening COc1ccc(COC(=O)c2cccc(S(=O)(=O)N3CCCC3)c2)cc1F returned NR3A LBD binder 15.0, ADAM10 inh inactive, aDG glyco up inactive, FAS-TE inh inactive and ADAM17 inh inactive.
For Cc1cccc(C)c1NC(=S)N(CCN(C)C)Cc1cccs1 the results were NR3A LBD binder inactive, ADAM10 inh inactive, aDG glyco up inactive, FAS-TE inh inactive and ADAM17 inh inactive.
Screening COc1ccc(CN2C(=O)NC(C)(c3ccc(C)cc3)C2=O)cc1F (configuration not stated) returned NR3A LBD binder inactive, ADAM10 inh inactive, aDG glyco up inactive, FAS-TE inh inactive and ADAM17 inh inactive.
